Usually AC50 stands for the concentration at which the activity in the assay is half-maximal.

Active and inactive are the calls of the source. The calls were made as follows: active = hit-call score of the fitted dose curve at least 0.9, where 1 is the maximum; inactive = score below 0.9.

The record followed here is PubChem BioAssay (EPA / NIEHS).

Read-out in assay [1]: Transforming growth factor beta 1 (TGFb1), TGFB1 (gene 7040)
Description: BSK_KF3CT_TGFb1: BioMAP Diversity Plus: KF3CT Assay for Transforming growth factor beta 1 (TGFb1) Biomarker Activity (AID 2283072). The settings on record: primary human keratinocytes with fibroblasts; actives raise or lower the signal. Put shortly:
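TGF-b1 ELISA on a 24 h dosed co-culture of human keratinocytes and foreskin fibroblasts; cytotoxicity tracked in parallel cultures by SRB staining.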

Read-out in assay [2]: Matrix Metallopeptidase 9 (MMP9), MMP9 (gene 4318)
Description: BSK_KF3CT_MMP9: BioMAP Diversity Plus: KF3CT Assay for Matrix Metallopeptidase 9 (MMP9) Biomarker Activity (AID 2283074). The settings on record: primary human keratinocytes with fibroblasts; actives raise or lower the signal. Put shortly: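 Values come from bidirectional fitting relative to DMSO of MMP-9 levels, which were measured by ELISA. Measurements were taken 24 h after chemical dosing of a keratinocyte and foreskin fibroblast co-culture.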

Read-out in assay [3]: urokinase plasminogen activator (uPA), PLAU (gene 5328)
Description: BSK_KF3CT_uPA: BioMAP Diversity Plus: KF3CT Assay for urokinase plasminogen activator (uPA) Biomarker Activity (AID 2283075). The settings on record: primary human keratinocytes with fibroblasts; actives raise or lower the signal. In outline:
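Values derive from bidirectional fitting against DMSO controls. Keratinocyte/foreskin fibroblast co-cultures received chemical; 24 h later uPA was detected by ELISA, with SRB total-protein staining in parallel wells for overt cytotoxicity.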

Read-out in assay [4]: CD40, CD40 (gene 958)
The assay can be described thus: BSK_LPS_CD40: BioMAP Diversity Plus: LPS Assay for CD40 Biomarker Activity (AID 2283076). The settings on record: primary human HUVEC with PBMC; actives raise or lower the signal. In outline:
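In the LPS system of human endothelial cells with peripheral blood mononuclear cells, CD40 levels were read by ELISA 24 h post-treatment. Signal changes in either direction were fitted against the DMSO baseline, with parallel SRB protein staining.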

Read-out in assay [5]: E-selectin (Homo sapiens) (UniProt P16581)
Description: BSK_LPS_Eselectin: BioMAP Diversity Plus: LPS Assay for Eselectin Biomarker Activity (AID 2283077). The conditions noted are these: primary human HUVEC with PBMC; actives raise or lower the signal. Put shortly:
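E-selectin ELISA on LPS-stimulated endothelial cell/PBMC co-cultures, read 24 h post-treatment; gains and losses fitted against DMSO. Parallel SRB staining (0.1% SRB after 10% TCA fixation, 560 nm) flags overt cytotoxicity.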

Read-out in assay [6]: Interleukin-8 (IL8), CXCL8 (gene 3576)
The assay can be described thus: BSK_LPS_IL8: BioMAP Diversity Plus: LPS Assay for Interleukin-8 (IL8) Biomarker Activity (AID 2283078). The settings on record: primary human HUVEC with PBMC; actives raise or lower the signal. Put shortly: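 ELISA read-out of IL-8 after 24 h chemical treatment of LPS-activated endothelial/PBMC human primary co-cultures. Changes either up or down relative to DMSO; overt cytotoxicity checked by sulforhodamine B staining in parallel wells.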

Assay [7] can be described thus: BSK_LPS_SRB: Viability Assessment in the BioMAP Diversity Plus: LPS Assay (AID 2283079).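 Also: total protein by sulforhodamine B absorbance as a cytotoxicity measure; measured one day after compound addition; fitted in both directions against DMSO so loss or gain of signal counts.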 The settings on record: primary human HUVEC with PBMC. In outline:
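SRB viability endpoint: cells fixed with 10% TCA, stained with 0.1% SRB, read at 560 nm, 24 h post-dose. HUVEC/PBMC co-culture; signal change in either direction scored relative to DMSO.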

Read-out in assay [8]: Interleukin-1 alpha (IL1a), IL1A (gene 3552)
Description: BSK_LPS_IL1a: BioMAP Diversity Plus: LPS Assay for Interleukin-1 alpha (IL1a) Biomarker Activity (AID 2283080). The settings on record: primary human HUVEC with PBMC; actives raise or lower the signal. Put shortly: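 Readout is IL-1a level by ELISA, 24 h post-dose, fitted as gain or loss relative to DMSO. System: LPS-activated human primary co-culture of vascular endothelium and peripheral blood mononuclear cells, with parallel SRB total-protein cytotoxicity.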

Read-out in assay [9]: Monocyte Chemoattractant Protein-1 (MCP1), CCL2 (gene 6347)
Description: BSK_LPS_MCP1: BioMAP Diversity Plus: LPS Assay for Monocyte Chemoattractant Protein-1 (MCP1) Biomarker Activity (AID 2283081).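 As to AC50: secreted MCP-1 protein quantified by ELISA in culture supernatant.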 The settings on record: primary human HUVEC with PBMC; actives raise or lower the signal. Put shortly: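 Secreted MCP-1 read by ELISA at 24 h post-dosing in an LPS-activated co-culture of endothelial cells with peripheral blood mononuclear cells. Fits run in both directions, DMSO as baseline; parallel SRB staining tracks overt cytotoxicity.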

Assay [10] in a line: BSK_LPS_PGE2: BioMAP Diversity Plus: LPS Assay for Prostaglandin E2 (PGE2) Biomarker Activity (AID 2283082).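 As to AC50: secreted prostaglandin E2 measured by ELISA in LPS-stimulated co-culture.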 The settings on record: primary human HUVEC with PBMC; actives raise or lower the signal. Put shortly: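 Primary human endothelial cells and blood mononuclear cells, co-cultured with LPS, receive test chemical; PGE2 ELISA follows at 24 h, with SRB-stained parallel cultures flagging cytotoxicity.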

Read-out in assay [11]: Macrophage colony-stimulating factor (MCSF), CSF1 (gene 1435)
The assay can be described thus: BSK_LPS_MCSF: BioMAP Diversity Plus: LPS Assay for Macrophage colony-stimulating factor (MCSF) Biomarker Activity (AID 2283083). The conditions noted are these: primary human HUVEC with PBMC; actives raise or lower the signal. Put shortly:
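Bidirectional fitting against DMSO was applied to M-CSF levels read by ELISA at 24 h post-dose. The system pairs human umbilical vein endothelium with peripheral blood mononuclear cells; parallel SRB staining tracked cytotoxicity.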

Read-out in assay [12]: Tissue Factor, F3 (gene 2152)
Description: BSK_LPS_TissueFactor: BioMAP Diversity Plus: LPS Assay for Tissue Factor Biomarker Activity (AID 2283084). The settings on record: primary human HUVEC with PBMC; actives raise or lower the signal. In outline:
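Compound was added to an endothelial cell/PBMC co-culture, and after 24 h tissue factor (CD142) was read by ELISA. Gain or loss of signal was fitted against a DMSO baseline, and parallel SRB staining (560 nm) tracked overt cytotoxicity.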

Read-out in assay [13]: Tumor necrosis factor (Homo sapiens) (UniProt P01375)
The assay can be described thus: BSK_LPS_TNFa: BioMAP Diversity Plus: LPS Assay for Tumour Necrosis Factor alpha (TNFa) Biomarker Activity (AID 2283085).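 As to AC50: TNFa protein level quantified by ELISA in the co-culture.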 The conditions noted are these: primary human HUVEC with PBMC; actives raise or lower the signal. Put shortly:
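ELISA-based TNFa endpoint in a human endothelial–PBMC co-culture sampled 24 h post-exposure. Curves were fitted in both directions using DMSO as baseline of activity.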

Read-out in assay [14]: Vascular cell adhesion molecule 1 (VCAM1), VCAM1 (gene 7412)
Description: BSK_LPS_VCAM1: BioMAP Diversity Plus: LPS Assay for Vascular cell adhesion molecule 1 (VCAM1) Biomarker Activity (AID 2283086). The conditions noted are these: primary human HUVEC with PBMC; actives raise or lower the signal. In outline: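 Measured by ELISA: VCAM-1 in LPS-activated HUVEC/PBMC co-cultures 24 h after treatment. Values reflect bidirectional fitting with DMSO as baseline.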

Read-out in a further assay: CD38, CD38 (gene 952)
The assay can be described thus: BSK_SAg_CD38: BioMAP Diversity Plus: SAg Assay for CD38 Biomarker Activity (AID 2283087). The conditions noted are these: primary human HUVEC with PBMC; actives raise or lower the signal. Put shortly: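 Measures CD38 on a human endothelial/PBMC co-culture driven by SEB and TSST-1, 24 h after compound exposure, using ELISA with fluorescence detection; DMSO defines baseline for bidirectional curve fitting.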

Read-out in assay [15]: CD40, CD40 (gene 958)
Description: BSK_SAg_CD40: BioMAP Diversity Plus: SAg Assay for CD40 Biomarker Activity (AID 2283088). The settings on record: primary human HUVEC with PBMC; actives raise or lower the signal. Put shortly:
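CD40 is measured by fluorescence ELISA in an endothelial/PBMC primary human co-culture at 24 h post-dose. Fitting is bidirectional, DMSO baseline. Parallel SRB staining (560 nm) flags cytotoxicity.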

Read-out in assay [16]: Monocyte Chemoattractant Protein-1 (MCP1), CCL2 (gene 6347)
The assay can be described thus: BSK_SAg_MCP1: BioMAP Diversity Plus: SAg Assay for Monocyte Chemoattractant Protein-1 (MCP1) Biomarker Activity (AID 2283090). The conditions noted are these: primary human HUVEC with PBMC; actives raise or lower the signal. In outline: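 Values derive from bidirectional fitting of ELISA-measured MCP1 against DMSO controls. Readings were taken 24 h after dosing human vascular endothelial cells co-cultured with peripheral blood mononuclear cells under superantigen stimulation.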

Read-out in assay [17]: E-selectin (Homo sapiens) (UniProt P16581)
The assay can be described thus: BSK_SAg_Eselectin: BioMAP Diversity Plus: SAg Assay for Eselectin Biomarker Activity (AID 2283091). The conditions noted are these: primary human HUVEC with PBMC; actives raise or lower the signal. Put shortly:
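Cell-surface E-selectin is read by ELISA at 24 h in the SAg co-culture of HUVEC and PBMC. Curves are fitted in both directions relative to DMSO. Parallel SRB total-protein staining tracks overt toxicity.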

Read-out in a further assay: CD69, CD69 (gene 969)
Description: BSK_SAg_CD69: BioMAP Diversity Plus: SAg Assay for CD69 Biomarker Activity (AID 2283089).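 As to AC50: cell surface CD69 protein quantified by ELISA with fluorescence detection.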 The settings on record: primary human HUVEC with PBMC; actives raise or lower the signal. In outline:
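Values derive from bidirectional fitting relative to DMSO vehicle. Cells: umbilical vein endothelium plus peripheral blood mononuclear cells, treated 24 h before fluorescent ELISA for CD69.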

Chain of E-selectin (Homo sapiens) (P16581 whole entry, looked up): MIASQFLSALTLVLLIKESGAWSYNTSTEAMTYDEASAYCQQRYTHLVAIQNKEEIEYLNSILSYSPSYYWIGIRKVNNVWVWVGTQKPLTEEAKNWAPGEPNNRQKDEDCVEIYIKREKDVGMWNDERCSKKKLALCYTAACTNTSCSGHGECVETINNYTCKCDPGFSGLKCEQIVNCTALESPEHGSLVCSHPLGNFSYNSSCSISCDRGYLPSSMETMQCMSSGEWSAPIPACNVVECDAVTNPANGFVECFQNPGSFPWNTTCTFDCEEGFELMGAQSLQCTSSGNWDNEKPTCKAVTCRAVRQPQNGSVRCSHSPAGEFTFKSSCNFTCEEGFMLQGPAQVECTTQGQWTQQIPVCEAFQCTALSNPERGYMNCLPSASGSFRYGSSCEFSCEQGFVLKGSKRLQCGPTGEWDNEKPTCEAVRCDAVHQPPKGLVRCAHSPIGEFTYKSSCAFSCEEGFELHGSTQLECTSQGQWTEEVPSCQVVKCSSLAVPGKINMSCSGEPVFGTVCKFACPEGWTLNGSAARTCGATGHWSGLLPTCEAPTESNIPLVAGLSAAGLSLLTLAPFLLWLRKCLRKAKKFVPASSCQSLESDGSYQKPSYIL
Chain of Tumor necrosis factor (Homo sapiens) (P01375 whole entry, looked up): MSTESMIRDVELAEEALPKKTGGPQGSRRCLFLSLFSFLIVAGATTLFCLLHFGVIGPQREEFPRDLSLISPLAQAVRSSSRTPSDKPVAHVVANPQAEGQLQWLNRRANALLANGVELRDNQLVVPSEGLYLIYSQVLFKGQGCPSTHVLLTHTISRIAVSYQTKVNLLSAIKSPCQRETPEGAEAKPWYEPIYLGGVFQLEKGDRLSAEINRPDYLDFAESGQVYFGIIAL

For the compound `CCSC(=O)N1CCCCCC1`, the outcome in [1] is “inactive”; in [2], “inactive”; in assay [3] it was “inactive”; in the assay with CD40, CD40 (gene 958) [4], “inactive”; in [5], “inactive”; in [6] it was “inactive”. In addition, the outcome in assay [7], in assay [8], in assay [9], in assay [10], in [11] and in assay [12] was inactive. The outcome is “inactive” in assay [13]; “inactive” in assay [14]; “inactive” with CD38, CD38 (gene 952); “inactive” with CD40, CD40 (gene 958) [15]; “inactive” in [16]; “inactive” in assay [17].
With `COP(=S)(OC)SCn1nnc2ccccc2c1=O`, the outcome in [1] was “inactive”; in [2], “inactive”; in assay [3] it was “inactive”; with CD40, CD40 (gene 958) [4], “inactive”; in assay [5], “inactive”; in [6], “inactive”. The outcome in assay [7], in assay [8], in [11] and in [16] was inactive. The half-maximal activity concentration (AC50) in assay [9] is 20 µM (active); in assay [10], 13.8 µM (active); in assay [12], 16.9 µM (active); in [13], 5.58 µM (active); in assay [14] it was 20 µM (active); with CD40, CD40 (gene 958) [15], 20 µM (active). The AC50 is 20 µM (active) with CD69, CD69 (gene 969) and 10.4 µM (active) in assay [17].
With `Nc1c(Cl)c(F)nc(OCC(=O)O)c1Cl`, the outcome in [1] was “inactive”; in assay [2], “inactive”; in assay [3], “inactive”; in the assay with CD40, CD40 (gene 958) [4] it was “inactive”; in [5] it was “inactive”; in assay [6], “inactive”. The outcome in assay [7], in assay [8], in assay [9], in assay [10], in assay [11] and in assay [13] was inactive. Besides, the outcome in [14] is “inactive”; with CD40, CD40 (gene 958) [15], “inactive”; with CD69, CD69 (gene 969), “inactive”; in assay [16], “inactive”; in assay [17], “inactive”. Further, in [12], the AC50 is 5.36 µM (active).
On to `CNC(=O)Oc1cccc2ccccc12`, for which the outcome in assay [1], in assay [2], in [3], in assay [5], in assay [6] and in assay [8] was inactive. Besides, the outcome in [9] was “inactive”; in [12], “inactive”; in [13], “inactive”; with CD38, CD38 (gene 952), “inactive”; with CD40, CD40 (gene 958) [15] it was “inactive”; with CD69, CD69 (gene 969), “inactive”. For the same compound, the result in [16] and in assay [17] was inactive. The AC50 with CD40, CD40 (gene 958) [4] was 20 µM (active); in assay [7], 13.3 µM (active); in [10], 1.63 µM (active); in [11] it was 20 µM (active); in assay [14] it was 9.39 µM (active).
As for `CC1(C)C(C=C(Cl)Cl)C1C(=O)OC(C#N)c1cccc(Oc2ccccc2)c1` (stereo not given), the outcome in assay [1] is “inactive”; in assay [2], “inactive”; in assay [3], “inactive”; with CD40, CD40 (gene 958) [4], “inactive”; in assay [5], “inactive”; in assay [6] it was “inactive”. Further, the outcome is “inactive” in assay [8]; “inactive” in [9]; “inactive” in [11]; “inactive” in [12]; “inactive” in [14]; “inactive” with CD40, CD40 (gene 958) [15]. Besides, the result in assay [16] and in assay [17] was inactive. Further, the AC50 in [7] was 3.97 µM (active); in [10], 4.89 µM (active); in [13], 0.838 µM (active).
